{
  "source": "PubChem BioAssay AID488969",
  "about": "(Vanderbilt High Throughput Screening Facility, 2010)",
  "note": "Over roughly 110,000 compounds, “z-score” has its median near -0.1; the highest 2% begin near 2. The list comes from a sample in which the highest values are over-represented; it also holds similar structures and randomly drawn compounds. Activity calls are given as the source filed them.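 How the source made its calls: active means z-score in the third read window above 3 or below -3; inactive means the rest.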",
  "data": [
    {"biological_target": "Metabotropic glutamate receptor 8 (Rattus norvegicus) (UniProt P70579)", "sequence (P70579 whole entry, looked up)": "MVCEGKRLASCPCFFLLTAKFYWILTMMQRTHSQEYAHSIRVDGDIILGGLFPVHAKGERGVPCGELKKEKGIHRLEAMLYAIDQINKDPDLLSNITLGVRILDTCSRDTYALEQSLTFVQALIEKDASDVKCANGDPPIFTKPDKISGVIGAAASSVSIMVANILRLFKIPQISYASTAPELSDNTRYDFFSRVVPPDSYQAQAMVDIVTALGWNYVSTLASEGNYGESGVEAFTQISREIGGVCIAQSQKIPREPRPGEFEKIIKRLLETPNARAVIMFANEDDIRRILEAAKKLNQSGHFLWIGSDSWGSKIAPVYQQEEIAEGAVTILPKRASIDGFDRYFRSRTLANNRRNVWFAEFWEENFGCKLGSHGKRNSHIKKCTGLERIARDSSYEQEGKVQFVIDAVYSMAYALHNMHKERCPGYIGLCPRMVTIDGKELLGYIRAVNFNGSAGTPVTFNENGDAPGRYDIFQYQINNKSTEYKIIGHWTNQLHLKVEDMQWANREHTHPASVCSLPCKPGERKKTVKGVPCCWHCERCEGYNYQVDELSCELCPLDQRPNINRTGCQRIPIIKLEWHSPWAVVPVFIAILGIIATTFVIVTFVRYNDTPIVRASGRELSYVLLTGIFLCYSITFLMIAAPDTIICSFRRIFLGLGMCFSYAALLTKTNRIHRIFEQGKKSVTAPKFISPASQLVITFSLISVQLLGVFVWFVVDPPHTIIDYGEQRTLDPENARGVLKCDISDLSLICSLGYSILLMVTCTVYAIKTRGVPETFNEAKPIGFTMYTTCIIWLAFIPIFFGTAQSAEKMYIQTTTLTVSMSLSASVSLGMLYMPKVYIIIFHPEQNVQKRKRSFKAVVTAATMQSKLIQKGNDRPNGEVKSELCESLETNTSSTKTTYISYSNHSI", "experiment": "rat mGluR8 modulators via GIRK flux, primary screen, cell-based, thallium flux, HTS (AID 488969)", "conditions": "HEK293 rat mGluR8, GIRK (G protein-gated inwardly rectifying potassium channel) thallium flux, FluoZin2; at 10 µM; stronger effect = higher value; submaximal glutamate (EC20) added with thallium", "values": [
      {"smiles": "CCOC(=O)CC(=O)Nc1ccc(C)cc1", "z-score": -0.33},
      {"smiles": "COc1ccc(CCCC(=O)NC2CCCCC2)cc1", "z-score": -0.301},
      {"smiles": "Cc1nn(C(C)C(=O)O)c(=O)c2c1sc1ccccc12", "note": "(configuration not stated)", "z-score": -0.395},
      {"smiles": "Cc1nnc(NC(=O)Cc2cccs2)s1", "z-score": 2.4},
      {"smiles": "COc1cc(OC)c2nc(C)c3c(c2c1)N(c1ccc(O)cc1)CC3", "z-score": "3.3 (active)"},
      {"smiles": "CC(C)(C)C(=O)CN1C(=O)C2(OCCO2)c2ccccc21", "z-score": 0.508},
      {"smiles": "CCN(CC)S(=O)(=O)c1ccc(NCc2ccccc2)nc1", "z-score": -0.962},
      {"smiles": "COc1ccc(Cl)cc1C(=O)CSc1nnnn1C1CCCCC1", "z-score": -0.333},
      {"smiles": "Cc1ccc(/C=N/n2nnnc2N)cc1[N+](=O)[O-]", "z-score": 0.159},
      {"smiles": "CCOC(=O)N1CCN(C(=O)CN(C2CCCCC2)S(=O)(=O)c2ccc(F)cc2)CC1", "z-score": 0.315},
      {"smiles": "CSc1cccc(NC(=O)CN(c2cc(C)ccc2C)S(C)(=O)=O)c1", "z-score": 1.11},
      {"smiles": "COc1ccc(/C=N/c2oc(-c3ccccc3)cc2C#N)cc1OC", "z-score": 0.0441},
      {"smiles": "O=C(CSCC(=O)N1CCCCC1)Nc1nc(-c2ccc(Cl)s2)cs1", "z-score": 2.68},
      {"smiles": "O=C(CCCn1c(SCC(=O)NC2CCCCC2)nc2ccccc2c1=O)NCC1CCCO1", "note": "(configuration not stated)", "z-score": -0.0674},
      {"smiles": "COc1cccc(CNCc2ccc(SC)cc2)c1OC", "z-score": -0.19},
      {"smiles": "Cc1cc(OC(C)C)c2c(-c3ccccc3)cc(=O)oc2c1", "z-score": -0.594},
      {"smiles": "S=c1[nH]nc(-c2ccccn2)n1/N=C/c1cccs1", "z-score": -0.126},
      {"smiles": "Cc1ccc(CSc2ncnc3c2cnn3Cc2ccccc2)cc1", "z-score": -0.449},
      {"smiles": "C=CCN1C(=Nc2cccnc2)SCC1(O)c1ccc(C)cc1", "note": "(configuration not stated)", "z-score": 2.38},
      {"smiles": "O=C(NCCCCNC(=O)c1ccc(Cl)s1)c1ccc(Cl)s1", "z-score": -0.423},
      {"smiles": "O=C(/N=C1/c2ccccc2CN1c1ccccc1)Nc1ccccc1", "z-score": -0.236},
      {"smiles": "Cc1cccc2sc(NC(=O)C3CCN(S(=O)(=O)c4cc([N+](=O)[O-])ccc4Cl)CC3)nc12", "z-score": 0.0365},
      {"smiles": "O=C(NC(=S)Nc1cc(C(F)(F)F)ccc1Cl)c1ccccc1", "z-score": 1.04},
      {"smiles": "CC(=O)c1ccc(NC(=S)N2CC(C)CC(C)C2)cc1", "note": "(configuration not stated)", "z-score": -0.208},
      {"smiles": "O=C(O)CCn1c(SCc2ccccc2)nc2ccccc21", "z-score": -0.0963},
      {"smiles": "CSC1=N/C(=C\\c2ccc(Br)o2)C(=O)S1", "z-score": "3.73 (active)"},
      {"smiles": "CC1CCCC(NC(=S)NC(=O)c2cncc(Br)c2)C1C", "note": "(configuration not stated)", "z-score": "6.76 (active)"},
      {"smiles": "CCC(CC)NC(=O)COC(=O)c1ccc(OCc2ccc(C(C)=O)cc2OC)c(OC)c1", "z-score": -0.23},
      {"smiles": "COc1ccc(/C=C/C(=O)NC(=S)NNC(=O)c2ccco2)cc1", "z-score": 0.921},
      {"smiles": "COc1cc(C2C(C(=O)N3CCOCC3)=C(C)NC3=C2C(=O)CCC3)ccc1OC(C)=O", "note": "(configuration not stated)", "z-score": 0.401},
      {"smiles": "CC(/C=N/NC(=O)c1cc(-c2ccc(Cl)cc2)nc2ccccc12)=C\\c1ccco1", "z-score": 0.0726},
      {"smiles": "CCC1CCCCN1S(=O)(=O)c1ccc(S(=O)(=O)N(Cc2ccccn2)CC2CCCO2)cc1", "note": "(configuration not stated)", "z-score": -0.251},
      {"smiles": "CCCCn1nnnc1NCc1cccs1", "z-score": -1.89},
      {"smiles": "CCn1cc(C2=NC(C)CO2)c2ccccc21", "note": "(configuration not stated)", "z-score": -0.418},
      {"smiles": "Cc1ccc(Nc2nnc(-c3ccncc3)s2)c(Br)c1", "z-score": 0.13},
      {"smiles": "O=C(Cc1ccccc1)Nc1nc(-c2cccs2)cs1", "z-score": 2.99},
      {"smiles": "Cc1nn2c([nH]c(=O)c3ccccc32)c1C=O", "z-score": 0.184},
      {"smiles": "CCN(CC)S(=O)(=O)c1ccc(NC(=O)c2cc(C(=O)OC)cc([N+](=O)[O-])c2)cc1", "z-score": -0.729},
      {"smiles": "O=C(O)c1ccccc1SC1CC(=O)N(C2CCCCC2)C1=O", "note": "(configuration not stated)", "z-score": -0.0935},
      {"smiles": "Cc1ccc2nc3sc(C(=O)Nc4c(C)[nH]c(=O)[nH]c4=O)c(N)c3cc2c1", "z-score": -0.158},
      {"smiles": "Cc1cc(C(=O)N2CCC(Cc3ccccc3)CC2)ccc1[N+](=O)[O-]", "z-score": -0.573},
      {"smiles": "Cc1cc(Cl)ccc1OCCCC(=O)NCC1CCCO1", "note": "(configuration not stated)", "z-score": -0.79},
      {"smiles": "CN1CCN(CCNC(=O)c2cc3c(=O)n(C)c4ccccc4c3n2C)CC1", "z-score": 0.327},
      {"smiles": "Cc1ccc(/C=N/Nc2ncc(Cl)cc2Cl)s1", "z-score": 0.576},
      {"smiles": "Nc1nc2n(n1)C(c1cccs1)CC(c1ccccc1)N2", "note": "(configuration not stated)", "z-score": -0.0568},
      {"smiles": "O=C(NNc1nc(-c2ccccc2)cs1)c1ccccc1", "z-score": -1.53},
      {"smiles": "Cc1ccc(NC(=S)c2nc3ccccc3s2)cc1", "z-score": 0.791},
      {"smiles": "CCc1ccc(/C=C/C(=O)c2ccc(S(=O)(=O)N(C)C)cc2)cc1", "z-score": -0.379},
      {"smiles": "CC(=O)Nc1ccc(NC(=S)NC(=O)c2ccc([N+](=O)[O-])cc2)cc1", "z-score": -0.11},
      {"smiles": "CCOC(=O)N1CCN(CC(=O)N2c3ccccc3CC2C)CC1", "note": "(configuration not stated)", "z-score": -0.746},
      {"smiles": "COc1ccc2nc(SCC(=O)Nc3ccc4c(c3)CCC4)[nH]c2c1", "z-score": 0.226},
      {"smiles": "CCCCNC(=S)N/N=C/c1ccc(C)s1", "z-score": 1.81},
      {"smiles": "CCOC(=O)c1c(NC(=S)Nc2ccc(C)cc2)sc2c1CCC2", "z-score": -0.0357},
      {"smiles": "CCC(C)NC(=O)C1CCN(c2nc(OC)nc(OC)n2)CC1", "note": "(configuration not stated)", "z-score": 0.12},
      {"smiles": "C=CCNC(=O)CC(C)C(CCCCC)C(=O)O", "note": "(configuration not stated)", "z-score": -0.15},
      {"smiles": "O=C(Nc1nc(=S)ss1)c1c(F)cccc1F", "z-score": -0.588},
      {"smiles": "CCCCCCC1CC(CSc2ncn[nH]2)OC1=O", "note": "(configuration not stated)", "z-score": -0.0128},
      {"smiles": "CCOC(=O)c1c(C)oc2ccc(O)c(CN(C)C)c12", "z-score": 0.911},
      {"smiles": "CCOC(=O)c1c(NC(=O)C2CCCO2)sc(C(N)=O)c1C", "note": "(configuration not stated)", "z-score": -0.0328},
      {"smiles": "CCc1cc2c(SCC(=O)c3ccccc3)ncnc2s1", "z-score": 0.275},
      {"smiles": "CCCCNC(=O)/C=C/c1cccs1", "z-score": -0.364},
      {"smiles": "Cc1cc(Oc2ccc3ccccc3c2)nc(SCC(=O)c2ccccc2)n1", "z-score": -0.14},
      {"smiles": "Cc1ccc2c(CC(=O)NNC(=O)c3ccccc3)coc2c1", "z-score": -0.29},
      {"smiles": "CCCn1c(N)c(C(=S)NC(=O)C2CC2)c(=O)n(C)c1=O", "z-score": 0.941},
      {"smiles": "Cc1csc(NC(=O)CSc2nnc(CCNC(=O)c3cccs3)n2C)n1", "z-score": -0.0983},
      {"smiles": "O=C(Nc1nc(-c2ccccc2)c(-c2ccccc2)o1)c1ccc(F)cc1", "z-score": "13.5 (active)"},
      {"smiles": "CC(C)NC(=O)NC(=O)COc1ccc(Br)cc1Br", "z-score": -0.136},
      {"smiles": "Cc1ccccc1N1CCN(C(=O)CCN2C(=O)c3ccccc3C2=O)CC1", "z-score": -0.36},
      {"smiles": "O=C(COc1ccccc1)N1CCN(S(=O)(=O)Cc2ccccc2)CC1", "z-score": 0.0406},
      {"smiles": "Cc1ccc(NC(=O)COc2cccnc2[N+](=O)[O-])cc1S(=O)(=O)N1CCCCC1", "z-score": "4.45 (active)"},
      {"smiles": "CC1CCCC(NC(=S)Nc2ccc(SC(F)F)cc2)C1C", "note": "(configuration not stated)", "z-score": "4.36 (active)"},
      {"smiles": "CCc1nnc(NC(=O)c2ccc(S(=O)(=O)N3CCCc4ccccc43)cc2)o1", "z-score": 0.372},
      {"smiles": "CC(Oc1ccc2ccccc2c1)C(=O)NNC(=S)NC(=O)c1ccco1", "note": "(configuration not stated)", "z-score": "4.46 (active)"},
      {"smiles": "CCOC(=O)c1cc2c(nc1NC(=S)NCc1ccccc1)CCCC2", "z-score": 2.16},
      {"smiles": "CC(C)CC(=O)NC(=S)Nc1nc(-c2cccc3ccccc23)cs1", "z-score": 2.97},
      {"smiles": "CC1CCN(S(=O)(=O)c2ccc(NC(=O)CN3CCCC(C)C3)cc2)CC1", "note": "(configuration not stated)", "z-score": 0.282},
      {"smiles": "CCC1CCCCN1C(=O)c1cc2cc(Br)ccc2oc1=O", "note": "(configuration not stated)", "z-score": "7.8 (active)"}
    ]}
  ]
}
